High-throughput results as filed in PubChem BioAssay.
An excerpt weighted towards active compounds, which were near 9.3% of everything screened.
VACV Venus inh = qHTS for Stage-Specific Inhibitors of Vaccinia Orthopoxvirus: Venus Reporter Primary qHTS. Vaccinia virus Venus reporter expression, fluorescence. 330,000 tested, 0.46% active. Potency, µM (titrated, usually from 36.5 µM), actives largely listed as inhibitors; calls by dose curve; tested in A549 cells; further: nearly all actives have a fitted effect of over 30% in size
FMDV inh = High Throughput Screening for Foot and Mouth Disease Virus Antivirals. FMDV antiviral cell-based qHTS. 410,000 tested, 1.2% active. AID 1159524, 2015. Potency, µM (series often up to 57.9 µM), hits mostly inhibitors; calls by dose curve; tested in HEK293T cells; further: read-out not given here; nearly all actives have a fitted effect of over 45% in size
VACV mCherry inh = qHTS for Stage-Specific Inhibitors of Vaccinia Orthopoxvirus: mCherry Reporter Primary qHTS; AID 720579, 2013; 310,000 tested, 0.63% active; Potency, µM (highest dose often 36.5 µM), hits mostly inhibitors; Vaccinia virus mCherry reporter infection, fluorescence; calls by dose curve; tested in A549 cells; further: nearly all actives have a fitted effect of over 35% in size
HCV inh = qHTS Assay for Inhibitors of Hepatitis C Virus (HCV). Huh7.5.1 HCVcc-Cre infection, luciferase reporter, 44 h. Potency, µM (highest dose often 41.8 µM), usual class: inhibitors. 340,000 tested, 3.4% active. AID 651820, 2012
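Cells seeded at 1,000/well and cultured 4 h, then compounds added followed by HCVcc-Cre virus (~0.5 moi). After 44 h further culture, luciferase substrate was added, plates held 15 min at room temperature, and luminescence read for 15 sec.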
Sm TGR block = qHTS Assay for the Inhibitors of Schistosoma Mansoni Peroxiredoxins | purified TGR, DTNB reduction, TNB absorbance 405 nm | Potency, µM (doses to about 114 µM), hits mostly inhibitors | AID 485364, 2010 | 360,000 tested, 3% active | Schistosoma mansoni thioredoxin glutathione reductase (TGR), Q962Y6; further: nearly all actives have a fitted effect of over 60% in size
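Kinetic colorimetric format: TGR-catalysed, NADPH-driven DTNB reduction monitored via TNB absorbance. Enzyme dispensed at 20 nM; compound exposure 15 min at room temperature before reaction start.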
HCMV inh = qHTS Assay for inhibitors of the human cytomegalovirus (HCMV); AID 1259415, 2018; 410,000 tested, 4.5% active; HFF cells, HCMV-luciferase reporter, 72 h; active compounds read low; activity change, negative = inhibition, % at 57.5 µM; in the data active means activity change below about -60%; inconclusive means no clear call, values can overlap the other calls; inactive means above about -39%
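Two-dose cell screen: HFF monolayers treated with compounds and infected with luciferase-expressing HCMV at 1 PFU/cell, 72 h at 37C, then lysed for luciferase measurement.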
A number is an active result; - = inactive; ? = inconclusive; . = no result shown; ! = repeats disagree; [ ] = dose if it differs, or a comment. Unless noted, the call rests on the fitted dose curve; in most records, active means well fitted curve in the direction sought with a large enough effect; inconclusive means small, poorly fitted or top-dose-only effect, or another doubt; inactive means no such curve, though single readings can be large; an effect the other way counts as inactive or inconclusive.

SMILES	VACV Venus inh	FMDV inh	VACV mCherry inh	HCV inh	Sm TGR block	HCMV inh
c1ccc2c(N3CCCCC3)nc(N3CCCC3)nc2c1	.	?	.	3.16µM	-	-
c1ccc2c(Nc3nncs3)c3ccccc3nc2c1	.	-	.	?	-	-
CCCCn1nnnc1NCc1ccc(OC)c(OC)c1OC	.	-	.	-	-	-
CC(N)C(=O)NC1C2C(=C(O)CC(O)C2O)C(=O)OC1(C)C(Cl)Cl (stereo unspecified)	1µM	?	?	?	.	-75.8
COC(=O)C1=C(C)N(CCc2ccc(OC)c(OC)c2)C(=O)/C1=C\c1ccc(O)cc1	-	?	-	-	28µM	?
CCCOc1ccc(C(=O)C(CN2CCOCC2)c2ccccc2)cc1 (stereo unspecified)	?	14µM	?	?	-	-104
CC(C)c1ccc(NC2=NCC(=O)N2Cc2cccs2)cc1	-	-	-	?	.	-60.4
CCOC(=O)c1ccc(N2C(=O)c3n[nH]c(C)c3C2c2ccc(OC)cc2)cc1 (stereo unspecified)	.	-	.	-	-	-
NC(Cc1ccc(C(F)(F)F)cc1)c1csc(NC(=O)Nc2ccccc2Cl)n1 (stereo unspecified)	?	-	?	.	.	-
Cc1oc(-c2cccc3ccccc23)nc1CN1CCN(c2ncnc3ccccc23)CC1	-	15.8µM	-	10µM	.	?
Cc1ccc(C)c(N(CC(=O)NC2CCCC2)C(=O)c2oc(C(C)(C)C)cc2C)c1	-	.	-	?	-	-67
COc1ccc(CNS(=O)(=O)c2ccc(N3CCCC3)cc2Br)cc1	-	-	-	?	.	-
CCOC(=O)c1c(-c2ccccc2)oc2ccc(O)c(CN3CCCC3)c12	.	-	.	-	-	-62.0
COc1cc(COCC(O)CN2C(C)CCCC2C)cc(OC)c1OC (stereo unspecified)	.	-	.	-	-	-
Cc1cc(NCc2ccccc2)nc2ccccc12	-	-	.	?	-	-
Cc1ccc(CNC(=O)[C@H](C)[C@H]2C[C@]2(C)[C@H](NC(=O)OCc2ccccc2)c2ccccc2)o1	?	-	-	-[8.37 µM]	31.6µM	.
Fc1ccccc1CSc1ccc(-c2ccco2)nn1	-	-	-	-	32µM	-
N#C/C(=C/c1cccc(C(F)(F)F)c1)c1nc(CCN2C(=O)c3ccccc3C2=O)cs1	.	-	.	-	-	-
COc1ccc(/C=N/NC(=O)c2cccnc2)cc1COc1ccc(NC(C)=O)cc1	-	-	-	-	-	-
Cc1cc(C)cc(-n2ncc3c2CCCC3NC(=O)c2csnn2)c1 (stereo unspecified)	-	-	-	-	-	-
O=C(COc1cccc2c1CCN(Cc1ccccc1)C2=O)N1CCCCC1	-	-	-	?	-	-
Cc1ccc(S(=O)(=O)CCSc2n[nH]c(=O)n2-c2ccccc2)cc1	2µM	-	2µM	?	?	?
c1ccc2c(c1)Sc1ccccc1N2CC1CN2CCC1CC2 (stereo unspecified)	-	-	-	-	-	-60.4
Cc1cc(C)c(NC(=O)c2cc3c(=O)n4ccccc4nc3n2C)c(C)c1	-	?	-	.	-	-79
O=C(NCCc1ccccc1F)c1ccc2c(c1)OCCO2	-	2.8µM	-	-	-	-99
SMILES	VACV Venus inh	FMDV inh	VACV mCherry inh	HCV inh	Sm TGR block	HCMV inh
CN1/C(=C\C(=O)c2cncc(Br)c2)C(C)(C)c2ccccc21	-	?	-	?	-	-73
O=C(C1CC1c1ccccc1)N1CCN(c2cccc(Cl)c2)CC1 (stereo unspecified)	-	-	-	-	-	-
COc1cc(Br)c(/C=C/c2ccc3cccc(O)c3n2)cc1OC	.	-	.	10µM	-	-87
CC(C)(C)c1ccc(Oc2ccc(N)cn2)cc1	.	?	.	4µM	13µM	-72
Cc1cccc(OCCSCc2nc3ccccc3[nH]2)c1	-	?	.	6.31µM	-	-
CCOc1ccc2nc3sc(C(=O)N4CCN(C)CC4)c(N)c3cc2c1	.	-	.	11.2µM	-	?
Cc1ccc(N2C(=O)c3ccccc3C2=O)cc1	-	-	-	-	-	?
Cc1c(Nc2cc(Cl)c3nonc3c2[N+](=O)[O-])c(=O)n(-c2ccccc2)n1C	28.2µM	14.1µM	?	3.98µM	-	-
Cc1cccc(C)c1NC1=C(Cl)C(=O)OC1OC(C)C (stereo unspecified)	-	-	-	-	-	?
COc1cc(OC)c(OC)cc1/C=C/c1ccc2ccccc2n1	-	.	?	.	.	.
Cc1ccc2[nH]c3c(N4CCCCCC4)ncnc3c2c1	.	.	.	3.2µM	-	.
COc1ccc(S(=O)(=O)NCCSCc2ccco2)cc1OC	-	.	-	-	11.2µM	-
NS(=O)(=O)c1ccc(CCNC(=O)c2cc(-c3ccc(Br)cc3)nc3ccccc23)cc1	?	-	-	?	-	-88.2
CCN1CCN(C(=O)c2sc3ncnc(N4CCc5ccccc5C4)c3c2C)CC1	?	-	-	?	-	-
Cc1ccc(S(=O)(=O)/N=S(/C)c2ccccc2)cc1 (stereo unspecified)	-	-	.	-	-	-
Cc1cc2ccccn2c1C(=O)c1cccc([N+](=O)[O-])c1	-	?	-	-	-	?
Cc1cc(NN=Cc2ccccn2)nc2ccccc12	.	.	.	.	.	-100
O=C(CN1C2CCCC1CC(NC(=O)c1ccccc1)C2)NC1CC1 (stereo unspecified)	.	-	.	-	-	-
COc1ccc(OC)c(NC(=O)C2CCN(S(=O)(=O)c3ccc4c(c3)CC(C)N4C(C)=O)CC2)c1 (stereo unspecified)	-	-	-	-	-	-86.4!
